# Among all 190,000 compounds or so, about 930 (0.49%) were called active. This is one part of the list. Entries with a potency or affinity are not part of this list. Unmarked numbers belong to inactive results.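 Rule for the calls: active = z-score of insulin promoter reporter brightness in nuclei below -3 at 5 µM, with at least 500 cells counted; inconclusive = wells with under 500 cells, flagged as toxic or sparse; inactive = the rest.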
# Test: decrease of insulin promoter-GFP reporter – imaging, high-content screening, mouse beta cells (AID 1628)
# Settings: MIN6 insulin promoter GFP reporter, at 5 µM, stronger effect = lower value
row,SMILES,z-score
1,CCN(CC)S(=O)(=O)c1ccc2[nH]cc(C(=O)NCCC3=CCCCC3)c(=O)c2c1,-6.41 (active)
2,Cc1cc2nc3c(=O)n(C4CCCCC4)c(=O)[nH]c3nc2cc1N,7.94
3,Cc1cc(C)c(S(=O)(=O)c2ccccc2C)c(SCC(C)C)n1,-3.18 (active)
4,CC(=O)Cc1cc(O)c2ccccc2c1OC(=O)c1ccc(Br)cc1,8.75
5,Cc1nc2c(oc3ccccc32)c(=O)o1,4.23
6,COc1cc2c3nnc(-c4ccc(F)cc4)c-3cn(Cc3ccccc3F)c2cc1OC,6.27
7,Cc1csc(SCC(=O)Nc2ccc(S(=O)(=O)N3CCCC3)cc2)n1,0.21
8,COc1ccc(CCNC(=S)Nc2ccc(C)cc2C)cc1,-3.98 (active)
9,CCOC(=O)Cn1c(=N)n(CCOc2cccc(C)c2)c2ccccc21,-4.7 (active)
10,Cc1ccc(-c2ccc(/C=C(\C#N)C(=O)Nc3cc(C)nn3-c3ccccc3)o2)cc1,3.08
11,COc1ccc(NC(=O)C2CCN(Cc3cnn(-c4ccccc4)c3-n3cccc3)CC2)cc1OC,-4.57 (active)
12,Cc1ccc(Cn2nnc3c(=O)n(CC(=O)NCc4ccco4)cnc32)cc1,1.28
13,Cc1ccc(-n2nnnc2SC(C)C(=O)NCC(=O)Nc2ccc(F)c(F)c2F)c(C)c1 (configuration not stated),-4.63 (active)
14,O=C(NCCc1csc(-c2ccccc2)n1)c1ccccc1F,4.15
15,O=C(NCCCN1CCN(Cc2ccccc2)CC1)C1CCN(c2nnc(-n3cccc3)s2)CC1,-4.79 (active)
16,O=C(CCn1c(=O)sc2ccccc21)Nc1cccnc1,0.79
17,O=C(CSc1nnc(SCc2ccc(Cl)cc2)s1)N1CCOCC1,-0.99
18,O=S(=O)(c1cccs1)N1CCCc2ccccc21,-3.97 (active)
19,O=C(O)CCCC(=O)Nc1c(F)c(F)c(F)c(F)c1F,0.09
20,C=CCn1c(SCc2c(C)noc2C)nc2sc3c(c2c1=O)CCCCC3,-4.19 (active)
21,CCOC(=O)c1sc(NCCNc2nc(C)c(C(=O)OCC)s2)nc1C,-0.64
22,CC1(C)Cc2c(C#N)c(SCC(=O)c3ccccc3)nc(N3CCOCC3)c2CO1,-3.99 (active)
23,COc1ccc(CCNc2oc(COc3ccccc3Cl)nc2C#N)cc1OC,-3.1 (active)
24,Cc1ccc2c(c1)C(c1ccccc1)N(C(=O)c1cc3ccccc3oc1=O)CC(=O)N2 (configuration not stated),-4.42 (active)

row,SMILES,z-score
1,CCCCn1c(=O)[nH]c2nc3cc(N)ccc3nc2c1=O,4.83
2,COc1ccc(CCNc2ncnc3cc(OC)c(OC)cc23)cc1OC,-3.22 (active)
3,Cc1ccn2c(-c3csc(NCc4ccco4)n3)c(C)nc2c1,-6.24 (active)
4,Cc1ccc(S(=O)(=O)CCC(=O)NCCN2C(=O)S/C(=C/c3ccc(F)cc3)C2=O)cc1,-5.68 (active)
5,CC(C)C(C)(C#N)NC(=O)CSc1nnc(C(F)(F)F)n1C (configuration not stated),3.02
6,O=c1ccnc(Nc2ccc3c(c2)OCCO3)[nH]1,3.66
7,COc1cc(C(=O)N/N=C(\c2ccccc2)c2ccccn2)cc(OC)c1OC,-3.93 (active)
8,CCC(c1nnnn1CCc1ccccc1)N(Cc1ccco1)Cc1cc2cc(C)cc(C)c2[nH]c1=O (configuration not stated),-3.35 (active)
9,c1ccc(N2CCN(c3nc(NCc4ccco4)c4ccccc4n3)CC2)cc1,-3.05 (active)
10,CN1CC=C2C(C#N)=C(N)C(C#N)(C#N)C(c3ccsc3)C2C1 (configuration not stated),4.07
11,CC(=O)Nc1ccc(N2CCc3c(C)c(C#N)c4nc5ccccc5n4c32)cc1,3.8
12,Oc1c(C(c2ccccn2)N2CCCCC2)cc(Cl)c2cccnc12 (configuration not stated),-5.13 (active)
13,CCN(CC)c1ccc2cc(S(=O)(=O)c3ccc(Cl)cc3)c(=O)oc2c1,6.96
14,O=C(Cn1nnc(-c2ccc(S(=O)(=O)N3CCCC3)cc2)n1)Nc1ccccc1-n1cccc1,-4 (active)
15,Cc1nccn1CCc1n[nH]c(=S)n1Cc1ccccc1,-4.01 (active)
16,CN1CCS/C1=C/C=C1/SC(=S)N(Cc2ccccc2)C1=O,12.1
17,CCOC(=O)c1c(C)c(C(=O)NC2CCCCC2)c(C)n1CC,-3.91 (active)
18,NC(=O)CCN1CCN(CCOC2Cc3cc(Cl)ccc3Sc3ccccc32)CC1 (configuration not stated),-4.24 (active)
19,CCN(C(=S)Nc1cccnc1)c1cccc2ccccc12,-3.01 (active)
20,O=c1oc2ccccc2c(NCc2cccc(F)c2)c1[N+](=O)[O-],1.25
21,CCC(=O)c1cc(F)c(N2CCN(S(=O)(=O)c3ccc(C)cc3)CC2)cc1C,-4.01 (active)
22,O=S1(=O)N=C(N(CCO)/N=C/c2ccncc2)c2ccccc21,2.42
23,O=C(/C=C/c1ccc(N2CCC(c3ccccc3)=N2)cc1)c1ccccc1,17.2
